Sampled rows, rich in hits. Any-hit rate of the full collection: about 9.9%.
Tau fluor counter – counter-screen for tau fibril formation inhibitors; tau K18 P301L Alexa594 fluorescence, heparin fibrillization; Potency, µM (titrated, usually from 57.7 µM), for inactives: at the highest dose activity change, negative = decrease; 280,000 tested, 0.93% active; active means well fitted curve in the direction sought with a large enough effect; inconclusive means small, poorly fitted or top-dose-only effect, or another doubt; inactive means no such curve, though single readings can be large; an effect the other way counts as inactive or inconclusive; further: nearly all actives have a fitted effect of over 55% in size
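Human tau K18 P301L (15 uM unlabeled, 0.24 uM Alexa 594-labeled) in 100 mM sodium acetate pH 7 with 20 uM heparin, 6 hr at 37 C. ThT 30 uM added, 1 hr ambient; Alexa 594 FP and total fluorescence read at 555/632 nm.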
HPGD inh – HPGD (human) dehydrogenase inhibition; P15428; purified HPGD, NADH fluorescence kinetic, PGE2 substrate; Potency, µM, for inactives: at the top dose activity change, negative = inhibition, most hits filed as inhibitors; 150,000 tested, 4.3% active
Target sequence (P15428 whole entry, looked up): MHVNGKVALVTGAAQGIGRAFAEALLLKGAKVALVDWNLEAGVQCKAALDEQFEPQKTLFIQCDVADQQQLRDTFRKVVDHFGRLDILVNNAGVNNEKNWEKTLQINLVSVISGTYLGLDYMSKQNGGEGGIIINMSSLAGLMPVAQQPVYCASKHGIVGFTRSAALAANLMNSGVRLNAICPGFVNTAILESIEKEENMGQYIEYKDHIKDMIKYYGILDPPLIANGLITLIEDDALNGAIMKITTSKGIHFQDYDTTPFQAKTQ
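NADH formation kinetics: reaction with 30 uM PGE2 and 1 mM NAD+ (final), 20 nM enzyme, Tris-HCl pH 8 with Tween 20, after 15 min compound preincubation at room temperature. Fluorescence change, last versus first of five reads.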
JMJD2E inh – JMJD2E (human) inhibition; B2RXH2; JMJD2E catalytic domain, FDH-coupled NADH fluorescence (FDH is formaldehyde dehydrogenase); Potency, µM (highest dose often 57.1 µM), for the others: top-dose activity change, negative = inhibition, most hits filed as inhibitors; 230,000 tested, 1.6% active;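 further: 0% = wells with enzyme and -100% = buffer wells without enzyme; nearly all actives have a fitted effect of over 50% in size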
Tau ThT inhib – tau fibrillization inhibition (ThT binding). P10636. recombinant tau K18 P301L, heparin-induced fibrillization, ThT fluorescence. Potency, µM (highest dose often 57.4 µM), inactives show at the top dose activity, negative = inhibition, hits mostly inhibitors. 270,000 tested, 2.1% active. AID 1460; active means well fitted curve in the direction sought with a large enough effect; inconclusive means small, poorly fitted or top-dose-only effect, or another doubt; inactive means no such curve, though single readings can be large; an effect the other way counts as inactive or inconclusive; further: nearly all actives have a fitted effect of over 55% in size
Target sequence (P10636 561-689 P618L limits assumed): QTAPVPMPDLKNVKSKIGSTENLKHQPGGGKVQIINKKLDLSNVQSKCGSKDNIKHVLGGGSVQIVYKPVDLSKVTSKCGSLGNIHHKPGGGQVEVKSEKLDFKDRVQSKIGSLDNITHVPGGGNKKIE
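Aggregation was driven by heparin (20 uM final) acting on recombinant tau […] bearing P301L in 100 mM sodium acetate pH 7; fibrils were detected with Thioflavin T.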
ALDH1A1 inh – blocks purified human ALDH1A1 activity | 220,000 tested, 7.3% active | P00352 | Purified ALDH1A1, NADH fluorescence, propionaldehyde substrate | Potency, µM (top dose mostly 75.3 µM), for inactives: top-dose activity, negative = inhibition, most hits filed as inhibitors;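 further: plate controls were no enzyme wells and a reference inhibitor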
Tau FP inhib – blocks human tau fibril formation measured by polarization; P10636; K18 P301L tau heparin fibrillization, Alexa594 FP, 6 h; Potency, µM (top dose mostly 57.7 µM), for inactives: at the top dose activity, negative = inhibition, actives largely listed as inhibitors; 280,000 tested, 0.39% active; AID 1468; active means well fitted curve in the direction sought with a large enough effect; inconclusive means small, poorly fitted or top-dose-only effect, or another doubt; inactive means no such curve, though single readings can be large; an effect the other way counts as inactive or inconclusive; further: nearly all actives have a fitted effect of over 55% in size
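Heparin (20 uM) drove fibril formation of recombinant tau K18 P301L, 15 uM unlabeled with 0.24 uM Alexa 594 label, for 6 hr at 37 C in 100 mM sodium acetate pH 7. Fluorescence polarization (555/632 nm) read 1 hr after 30 uM ThT.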
An asterisk follows results filed as active; ? = inconclusive; / = no result given; [ ] = dose if it differs, or a comment. Unless noted, the call rests on the fitted dose curve; in most records, active means well fitted inhibition curve with a large enough effect (not every such curve was filed as active); inconclusive means small, poorly fitted or top-dose-only effect, or another doubt; inactive means no such curve, though single readings can be large or run the other way. Unless noted, on the % scale 0 is the no-effect control and ±100 the full control effect; potency means the concentration at half of the fitted maximal effect.

SMILES	Tau fluor counter	HPGD inh	JMJD2E inh	Tau ThT inhib	ALDH1A1 inh	Tau FP inhib
Cc1ccc(C(=O)CSc2nnc(-c3ccccc3)n2-c2ccccc2)o1	3%	-14%	-1%	-2%	-2%	2%
CCOC(=O)c1ccc(NC(=O)C(=O)NCCc2ccc(OC)cc2)cc1	-11%	/	4%	?	12%	-10%
Cc1ncc(CN2CCN(C(C)C)C(CCO)C2)s1 (stereo unspecified)	-7%	/	-5%	-13%	7%	-3%
O=C(c1ccccc1)c1ccc(C(=O)N2CCOCC2)cc1	0%	7.9µM*	-1%	-3%	-4%	9%
Cc1cccc(C)c1NC(=O)CN(C)S(=O)(=O)c1ccc2[nH]c3c(c2c1)CCCC3	?	/	/	2%	/	17%
Cc1cc(C(F)(F)F)nn1-c1nc(-c2ccccc2)cc(C(F)(F)F)n1	-14%	/	/	1%	/	?
CCOC(=O)C1=C(C)OC(N)=C(C#N)C1c1c(C)nn(-c2ccc(C)cc2)c1Cl (stereo unspecified)	-14%	-16%	-10%	?	8%	6%
Cc1ccc(N2C(=O)CC(Nc3ccc(Cl)c(S(=O)(=O)N(C)C)c3)C2=O)c(C)c1 (stereo unspecified)	-11%	/	1%	2%	?	1%
CCNC(=S)N(CCc1c(C)[nH]c2ccc(C)cc12)Cc1cccs1	14µM*[quencher]	/	-6%	?	?	?
Cc1ccc(S(=O)(=O)NCCCCCC(=O)Nc2nccs2)cc1	-7%	-6%	2%	-2%	16µM*	-2%
Fc1ccc(NC(=S)Nc2cccnc2)cc1Cl	?	/	?	-4%	28µM*	?
CCCCN1C(=O)C(O)(CC(=O)c2c(C)coc2C)c2ccccc21 (stereo unspecified)	-6%	/	3%	-8%	10µM*	8%
CCCN1/C(=C2/SC(=S)N(CC)C2=O)C=Cc2ccccc21	?	-13%	-1%	?	?	4%
Cc1cc(C(=O)OCC(=O)c2ccc(Cl)c([N+](=O)[O-])c2)c2cccc(C)c2n1	-23%	-18%	-19%	?	13µM*	-1%
NC(=NCc1ccc(Cl)c(Cl)c1)NC(=O)c1nc(Cl)c(N)nc1N	-17%	?	?	5%	?	5%
CC1(C)CC(=O)C=C(N2CCN(C3=CC(=O)CC(C)(C)C3)CC2)C1	0%	-11%	6%	-1%	20µM*	-9%
O=C(/C=C/c1ccccc1[N+](=O)[O-])N1CCCCC1	-5%	/	-4%	-3%	?	0%
Cc1cc(/C=N/n2c(COc3ccccc3C)nc3ccccc3c2=O)c(O)c([N+](=O)[O-])c1	-6%	1µM*	-1%	-1%	2%	-2%
Cc1ccc(OC[C@H](O)[C@H](C)NC(C)C)c2c1CCC2	-3%	-8%	?	-3%	-1%	0%
COc1ccc(C2=NN(CN3C(=O)C(=O)c4ccccc43)C(c3ccc(Br)cc3)C2)cc1 (stereo unspecified)	-13%	-6%	2%	?	0.28µM*	8%
Cc1cc2n(n1)CCC(=O)N2Cc1ccc(C(=O)Nc2cc(Cl)ccc2C)cc1	-5%	/	/	-2%	/	-6%
CC(=O)c1ccc2c(c1)C1C=CCC1C(C(=O)O)N2 (stereo unspecified)	14%	/	2%	11%	?	2%
COc1ccccc1CC(=O)NCc1ccc2c(c1)OCO2	9%	14µM*	-28%	14%	?	2%
CC(C)(C)c1ccc(NC(=O)Nc2ccc(OCC(=O)N3CCOCC3)cc2)cc1	20µM*[quencher]	/	-1%	-18%	-2%	19%
COc1ccc(-c2[nH]nc3c2C(c2ccoc2)C(C#N)=C(N)O3)cc1 (stereo unspecified)	-20%	13µM*	-4%	?	-1%	0%
CC(C)(C)c1ccc(/C=N/NC(=S)Nc2cccnc2)cc1	-7%	/	-10%	-5%	-5%	11%
CN(C)CN1CSC(=S)N(CN(C)C)C1	/	3.2µM*	/	/	4µM*	/
CN1CCN(C(=O)/C=C/c2ccc([N+](=O)[O-])o2)CC1	-6%	/	?	?	/	-13%
